Data reported in PubChem BioAssay AID1863 (Southern Research Specialized Biocontainment Screening …, 2009).
About 480 (0.16%) of roughly 300,000 compounds were called active.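 The calls were made as follows: active = inhibition over 29.93%, a cutoff 3 SD above the screen mean, later confirmed by dose response; inconclusive = inhibition over 29.93% but no dose response follow-up; inactive = inhibition at most 29.93% or unconfirmed.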 Only a sample is shown. Measured potencies and affinities stand elsewhere.

Test: PhoP-dependent GFP reporter repression – Salmonella Typhimurium, primary screen (AID 1863);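 also: 0% = low Mg2+ inducing control and 100% = high Mg2+ repressing control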
Settings: S. Typhimurium PhoP-regulated promoter GFP reporter, 4 h; at 50 µM; active compounds read high

inhibition, inactive:
NC1=NC[C@H](Cc2ccccc2)N1CC1CCCCC1 -1.5%, CN(C)C1=NC[C@H](Cc2ccccc2)N1CCCC1CCCC1 -2.38%, O=C(Oc1ccc(/C=N/NC(=O)c2ccccc2O)cc1)c1ccccc1 -2.42%, Cc1nn(-c2ccccc2)c(N2CCCC2)c1/C=N/NC(=O)c1ccccc1O -4.47%, Cc1ccc(CCNC(=O)C2CCCN(S(=O)(=O)c3c(C)nn(C)c3C)C2)cc1 (stereo unspecified) -2.59%, Cc1[nH]c2ccccc2c1C(=O)CSC(=S)N1CCCCC1 -9.67%, O=C(Cc1nnc(NC(=O)Nc2ccccc2)s1)Nc1ccccc1 0.5%, Cc1cccc(NC(=S)N2CCC(N(C)CC3CCCO3)CC2)c1 (stereo unspecified) 2.69%, Cc1cc(C(C)(C)C)ccc1OCCCCN1CCCC1 -7.85%, CCC(C)(C)c1ccc(OCCCC[n+]2cccc(C)c2)c(C(C)(C)CC)c1 25.6%, Cc1cc[n+](CC[n+]2ccc(C)cc2)cc1 6.23%, CCC(C)(C)c1ccc(OCC(=O)N(C)C)c(C(C)(C)CC)c1 -2.72%, Cc1nc2c(ncn2-c2ccccc2)c(=O)n1NC(=O)CN1CCN(C)CC1 4.84%, COc1ccc(CNc2ncccc2[N+](=O)[O-])cc1 2.57%, COC(C(=O)Nc1ccc(Br)cc1F)c1ccccc1 (stereo unspecified) 4.52%, COc1ccc2[nH]cc(/C=N/NS(=O)(=O)c3ccc(C)cc3)c2c1 -5.48%, NC(=S)N/N=C/c1c[nH]c2ccc(OCc3ccccc3)cc12 1.88%, COc1ccccc1OCC(O)Cn1c(=N)n(Cc2ccccc2)c2ccccc21 (stereo unspecified) -0.92%, N=c1n(Cc2ccc(Cl)cc2)c2ccccc2n1CC(O)COc1ccccc1 (stereo unspecified) 3.85%, O=C(NC1CCCCC1)C1COc2ccccc2O1 (stereo unspecified) 1.35%, O=C(N/N=C/C=C/c1ccc([N+](=O)[O-])cc1)c1cccs1 -4.65%, Cc1cc(C(=O)N/N=C/c2ccc([N+](=O)[O-])o2)c(C)o1 -2.92%, Cc1scc(C(=O)N/N=C/c2ccco2)c1C 0.79%, CCCC(=O)Nc1ccc(C(=O)N/N=C/c2ccc([N+](=O)[O-])o2)cc1 -16.6%, O=C(N/N=C/C=C/c1ccccc1[N+](=O)[O-])c1cccs1 -10.8%, O=C(N/N=C/c1ccc([N+](=O)[O-])o1)c1ccncc1 3.52%, OC1CCN(Cc2ccc(OCc3ccccc3)cc2)CC1 2.08%, O=S(=O)(c1ccc(Br)cc1)N1CCN=C1SCc1cccc(F)c1 -2.02%, Cc1c(C(=O)N(Cc2cccc(Br)c2)C2CCS(=O)(=O)C2)oc2ccc(F)cc12 (stereo unspecified) 3.11%, O=C(ONC1=NCCCCC1)c1ccc(Cl)cc1 -13.6%, Cc1nn(C)c(=O)n1-c1ccccc1 0.59%, O=C(N/N=C\c1cc2c(cc1[N+](=O)[O-])OCO2)c1cccs1 -4.81%, O=C(N/N=C/c1ccc(Br)s1)c1cccs1 0.89%, O=C(N/N=C/c1ccccc1[N+](=O)[O-])c1cccs1 -1.95%, O=C(N/N=C\c1ccc(Cl)s1)c1cccs1 -9.8%, COc1ccccc1NC(=O)Nc1ccc(Cl)c(S(=O)(=O)Nc2ccccc2OC)c1 -18.5%, CCOc1ccc(CN(CC)C(=O)c2ccc3c(c2)[nH]c(=O)c(=O)n3CC)cc1OC 2.8%, COc1ccccc1CCNC(=O)C1(C)CC1(Cl)Cl (stereo unspecified) -0.33%, O=C(CN1CCN(Cc2ccccc2)CC1)NCc1ccc(Cl)cc1 3.85%, CCOC(=O)C1CCCN(C(=O)c2ccccc2NC(C)=O)C1 (stereo unspecified) 8.46%, OCCn1c(CSc2nnc(-c3ccco3)n2-c2ccccc2)nc2ccc(Cl)cc21 8.64%, COc1cccc(-c2nc(=S)c3c(n2CCCO)CCCC3)c1 6.79%, CSc1cccc(NC(=S)N(CCCN2CCCC2)Cc2cccs2)c1 2.61%, CN1\C(=C/C=C/C=C/C=[N+](C)C)C(C)(C)c2ccccc21 -18.9%, CN1/C(=C\C=O)C(C)(C)c2ccccc21 4.13%, O=C(c1ccccc1)c1ccccn1 3.01%, Cc1ccccc1-c1nnc(SCCOc2ccc3c(C)cc(=O)oc3c2)o1 0.64%, Cc1ccc(S(=O)(=O)CC(=O)c2ccc([N+](=O)[O-])cc2)cc1 -7.13%, CCn1cc(C(=O)NN)c(=O)c2cc(F)c(N3CCOCC3)cc21 -6.58%, CCn1cc(C(=O)NCc2ccccn2)c(=O)c2cc(F)c(N3CCN(C)CC3)cc21 17.4%, CCCCCOC(=O)NCC(O)c1ccccc1 (stereo unspecified) 10.7%, N#CC1=C(N)N(c2ccccc2)C(c2cccc([N+](=O)[O-])c2)C1(C#N)C#N (stereo unspecified) -7.85%, O=C(Cc1ccccc1)c1c[nH]c(C(=O)NCCCN2CCOCC2)c1 -3.4%, O=C(Nc1ccccc1N1CCOCC1)C1CCN(S(=O)(=O)c2ccc(F)cc2)CC1 -4.59%, O=C(Nc1ccc(CN2CCOCC2)cc1)c1cccc(-c2cc3ccccc3oc2=O)c1 -5.22%, O=C1c2ccccc2NC(c2ccc(-c3cccc([N+](=O)[O-])c3)o2)N1O (stereo unspecified) 43%, O=C1c2ccccc2NC(c2ccco2)N1O (stereo unspecified) 7.8%, Cc1cc([N+](=O)[O-])ccc1-c1ccc(C2Nc3ccccc3C(=O)N2O)o1 (stereo unspecified) -3.84%, O=C1c2ccccc2NC(c2ccc(Cl)cc2Cl)N1O (stereo unspecified) 0.793%, O=C(N/N=C/c1ccccc1[N+](=O)[O-])c1ccc2c(c1)OCCO2 -4.47%, CCOC(=O)c1sc(=S)n(-c2ccc(C)cc2)c1SC -0.48%, Nc1nc(N2CCCCC2)nc2ccccc12 0.383%, Nc1nc(N2CCOCC2)nc2ccccc12 19.6%, O=C(N/N=C\c1cccc(Cl)c1)c1ccc(Cn2cc(Br)c([N+](=O)[O-])n2)o1 -28.5%, Nc1cc(C(=O)O)c(Oc2ccc(Cl)cc2Cl)cc1C(=O)O 9.23%, O=C(O)/C=C/c1ccccc1Oc1ccc(Cl)cc1Cl 1.78%, COc1ccc(N2CCN(C(=O)COc3cccc4ccccc34)CC2)cc1 4.64%, Cc1ccc(NCC(=O)N/N=C/c2ccc(C(=O)O)cc2)cc1 7.26%, CC(=O)N1CCOc2ccc(S(=O)(=O)N3CCC(C(=O)Nc4ccc(C)cc4)CC3)cc21 0.99%, COc1ccc(NCc2nn(CC(=O)c3ccc(Br)cc3)c3[n+]2CCCCC3)cc1 -2.79%, O=C(Cn1nc(CNc2ccc(Br)cc2)[n+]2c1CCCCC2)c1ccc([N+](=O)[O-])cc1 5.85%, O=C(Cn1nc(CNc2ccc(Cl)cc2)[n+]2c1CCCCC2)c1ccccc1 8.62%, O=C(Cn1nc(CNc2ccc(Cl)cc2)[n+]2c1CCCCC2)c1ccc(Cl)cc1 7.8%, O=C1Nc2ccccc2OCc2c1cccc2[N+](=O)[O-] -2.35%, O=C(O)C1CCC1C(=O)Nc1nc(-c2ccc(Cl)s2)cs1 (stereo unspecified) -4.65%, CCC(=O)c1ccccc1OCCCCn1cncn1 4.32%, CN1CCN(C(=O)CSc2nnc(COc3ccc(Cl)cc3)o2)CC1 5.2%, CC(=O)Nc1cccc(NC(=O)CCNC(=O)c2ccccc2)c1 5.9%, Cc1nnc(SCc2ccc(CC(=O)O)cc2)o1 -9.32%, COc1ccc(C(=O)NCC(c2cccs2)N2CCc3ccccc32)cc1OC (stereo unspecified) -7.86%, COC(=O)C1=C(C)NC2=C(C(=O)CC(C)(C)C2)C1c1cnn(C)c1C (stereo unspecified) -3.34%, C/C(=N\Nc1nc2ccccc2[nH]1)c1ccc(Cl)s1 31.6%, C/C(=N\Nc1nc2ccccc2[nH]1)c1ccc(C)o1 9.28%, CN(C)S(=O)(=O)c1ccc(C(=O)NCc2ccccc2)cc1 5.29%, CC(C)CNC(=O)COC(=O)c1cccc(S(=O)(=O)NCC(F)(F)F)c1 0.22%, Cn1c(=O)c(C(=O)NNC(=O)c2ccccc2Cl)c(O)c2ccccc21 3.12%
